# The full ranking holds about 1,100 sequences; the median of “thermal melting temperature (Tm) of peptide-HLA complex” is about 58, and the lowest 2% start at about 42. Many of the other results were omitted from the sample, so the lowest values are more common in it than they were.
# Biological target: HLA-A*02:01
# Experiment: thermal melting temperature (Tm) of peptide-HLA complex; higher = more thermostable pHLA complex
# Conditions: C1R-A*02:01
# 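Note: lysates heated 10 min at 37–73 °C, complexes pulled down with pan-HLA I antibody, peptide signal by DIA-MS relative to 37 °C, Tm where half the complex is unfolded.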
row,Sequence,thermal melting temperature [°C]
1,TLLGNIHAV,59.5
2,TVADKIHSV,55.7
3,ALFPGDVDRL,54.3
4,LLQEVEHQL,57.8
5,YLSPDLSKV,61.9
6,ALFPERITV,61.6
7,GVIDGHIYAV,61.7
8,TLIGLSIKV,56.7
9,GLIDGRLTI,54
10,FLSSVIQNL,58.3
11,ALLKIEGVYA,59.4
12,FLLLPGPSAA,47
13,YQLEAEFVGV,58.7
14,SIAPRMMSV,48.1
15,FLDDVVHSL,58.8
16,GLNEEIARV,64
17,LMGPVVHEV,46.4
18,YLWPRGSPAL,41.3
19,RLAEVGQYEQV,56.3

row,Sequence,thermal melting temperature [°C]
1,FILDFYEKV,41.8
2,VLAPHLTRA,53
3,TIPEAFRGV,46.3
4,IQDDMQTLYV,43.4
5,FLSDGTIISV,57.5
6,RLQEEINEV,55.3
7,HLDEAIHVL,51.9
8,SMSADVPLV,61.3
9,SLHEFLVNL,61.5
10,FLMDFIHQV,62.2
11,AMNISVPQV,58.1
12,YLLTESSKL,55.2
13,RLWNETVEL,63.7
14,FLDITNPKAV,40.7
15,YLPEDFIRVG,46.8
16,FLMENGSITSI,58.2
17,SLLDGHFVL,40.1
18,NIIPYITNV,51.4
19,KVIDYVPGI,58.8

row,Sequence,thermal melting temperature [°C]
1,QLLETLNQL,41.4
2,FLDITNPKA,58.3
3,GMDRYLIYV,60.9
4,RLGEAEGLMKV,56.4
5,FLPQGFPDSV,45.8
6,SLIRNLEQL,51.2
7,FLNPDEVHAI,59.9
8,LLAILPEAARA,60
9,ILLDNDHYA,50.4
10,FTQDSNYLL,49.1
11,LLAEDDELHL,44.2
12,FLAELPGSLSL,49.3
13,KLGDFGLLV,60.4
14,FLMKNSDLYGA,58.4
15,KMDEVLYSI,59
16,FLIPIYHQV,62.7
17,VLHELTFQA,60.4
18,SLLNPPETLNL,54.9
